Experimental findings from article PMC10726135, “HNF4α isoforms regulate the circadian balance between carbohydrate and lipid metabolism in the liver” are described below.

Whole data set: some 18,000 sequences, median “log2 normalized intensity” near 0.39, cut for the highest 2% near 6.6. The sample holds the highest values, similar sequences and a random draw of the others, so the mix is not that of the screen.

The assay deals with T1, HNF4alpha2 (COS-7 nuclear extract) (Homo sapiens, UniProt P41235 1-474).
T1 sequence: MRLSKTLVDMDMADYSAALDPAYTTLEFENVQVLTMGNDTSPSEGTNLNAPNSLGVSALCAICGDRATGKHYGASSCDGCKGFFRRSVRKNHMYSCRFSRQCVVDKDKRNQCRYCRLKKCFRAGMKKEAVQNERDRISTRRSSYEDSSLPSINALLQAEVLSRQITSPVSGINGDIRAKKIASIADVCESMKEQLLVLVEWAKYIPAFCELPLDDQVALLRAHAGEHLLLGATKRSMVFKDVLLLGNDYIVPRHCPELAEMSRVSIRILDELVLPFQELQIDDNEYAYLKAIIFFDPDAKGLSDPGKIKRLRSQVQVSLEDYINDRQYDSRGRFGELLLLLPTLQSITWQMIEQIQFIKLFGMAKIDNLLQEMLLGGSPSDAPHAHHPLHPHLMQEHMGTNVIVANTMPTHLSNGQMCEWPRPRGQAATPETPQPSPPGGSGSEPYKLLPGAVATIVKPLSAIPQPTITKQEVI
Nature of the assay: protein-binding microarray; COS-7 nuclear extract on double-stranded Agilent 4x180k PBM; binding buffer, salt, pH and temperature not given in the material; high values mean tight binding. To be noted: chain copies: 2; label: 3' end of strand 1 on the slide; dsDNA, one strand shown. In short, it runs like this:
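The binding signal is Agilent software's gProcessedSignal after background correction and normalization. Arrays were a custom Agilent SurePrint G3 4x180k design of double-stranded ~60-nt oligonucleotides with ~44,000 test sequences in quadruplicate, probed with nuclear extracts of COS-7 cells transiently expressing a human HNF4α isoform. Scans were made at 2-µm resolution on an Agilent G2565CA scanner.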
With “TGACCTGGTACTATGACCTTTCACCTTTTAGCCTAGGGAGATTAGAGTATCGGTCGA”, the binding signal is 6.99 log2 normalized intensity.
To “AAGTCCAGTCTTATCTGAGACTCAAGGCAAGCCTAGGGAGATTAGAGTATCGGTCGA” belongs -0.968 log2 normalized intensity; to “TAGAAGCAGTGGGACAAAGGTCACAGGAAAGCCTAGGGAGATTAGAGTATCGGTCGA”, 4.42 log2 normalized intensity.
In the case of “ATCAAGGATTTTTTCTTGGACTTTGGTCATGCCTAGGGAGATTAGAGTATCGGTCGA” it was 8.1 log2 normalized intensity; in that of “GTCAAACCTTTGACCCTTTATAATCCCCTAGCCTAGGGAGATTAGAGTATCGGTCGA”, 4.25 log2 normalized intensity.
“CACTGGCTCTGGGGTCAAAGTCCCCTGAGCGCCTAGGGAGATTAGAGTATCGGTCGA”: the binding signal was 7.16 log2 normalized intensity.
In the case of “CAGCCTTTGGACTTTGAACTGCAACATCAGGCCTAGGGAGATTAGAGTATCGGTCGA” it was 8.26 log2 normalized intensity; in that of “AACGGTTCAAAGGACAGACTTTGGACCTGGGCCTAGGGAGATTAGAGTATCGGTCGA”, 7.15 log2 normalized intensity; in that of “GGAATGAGCAGGAACCTTGTGGTGGTGAAAGCCTAGGGAGATTAGAGTATCGGTCGA”, 1.01 log2 normalized intensity.
On to “GTCACCACCTTTTTTGGCCTTTACCCCTTGGCCTAGGGAGATTAGAGTATCGGTCGA”, for which the binding signal is 4.8 log2 normalized intensity.
In the case of “GTGCTTGGACCTGCTCTGTTTTCTTTCGGTGCCTAGGGAGATTAGAGTATCGGTCGA” it was 1.49 log2 normalized intensity.
As for “TTGAACACCACAAGTTTGAACTGCACAGGCGCCTAGGGAGATTAGAGTATCGGTCGA”, the binding signal is -0.333 log2 normalized intensity.
In the case of “AGGAGTGTCTTTCTCCTTGAACACAGTGTTGCCTAGGGAGATTAGAGTATCGGTCGA” it was 1.25 log2 normalized intensity; in that of “TAGCAATAATCTTTGAAATCTGCAAATAGAGCCTAGGGAGATTAGAGTATCGGTCGA”, -0.0917 log2 normalized intensity.
“ATTAGAGAACATGTACTTTGTACTGCTTATGCCTAGGGAGATTAGAGTATCGGTCGA”: the binding signal amounted to 4.15 log2 normalized intensity.
Take “TCTGCACAAAATACAAGTCGTAAAGACCTTGCCTAGGGAGATTAGAGTATCGGTCGA”: the binding signal came out at 0.709 log2 normalized intensity.
For the sequence “CCTCCCTCCATGCTGTAGATTGTGGAATGTGCCTAGGGAGATTAGAGTATCGGTCGA”, the binding signal stood at 1.81 log2 normalized intensity.
To “AGATGACCTTTGCCCTTGACTTTTTGTGGGGCCTAGGGAGATTAGAGTATCGGTCGA” belongs 7.08 log2 normalized intensity; to “TCAGAGGAATGTCTGACCAACCTGTCCAAAGCCTAGGGAGATTAGAGTATCGGTCGA”, 0.136 log2 normalized intensity; to “ATGCCCCTCCCAGGGACACATGCCCCTTCCGCCTAGGGAGATTAGAGTATCGGTCGA”, 5.44 log2 normalized intensity.
In the case of “CTCTCGGGCCAGCTGTACAAATAAAGGATGGCCTAGGGAGATTAGAGTATCGGTCGA” it was -0.146 log2 normalized intensity.
In the case of “GCTAGGTGGCGGGCTGGCTCAGGACAGGTGGCCTAGGGAGATTAGAGTATCGGTCGA” it was 0.0816 log2 normalized intensity; in that of “ACCTGGAACTGAAAGAGACCTTTGACATCAGCCTAGGGAGATTAGAGTATCGGTCGA”, 4.5 log2 normalized intensity; in that of “TGCATCAGTGCTGACCTACCTGACCTGGCAGCCTAGGGAGATTAGAGTATCGGTCGA”, 1.28 log2 normalized intensity.
On to “TCTTGACCAGGCAAGCTTGACCTTTGATCCGCCTAGGGAGATTAGAGTATCGGTCGA”, for which the binding signal was 10.2 log2 normalized intensity.
In the case of “GAGGTGGGCCCAGGGTTCTCTGTGACCTTTGCCTAGGGAGATTAGAGTATCGGTCGA” it was 6.79 log2 normalized intensity; in that of “GAAAATATTTCTCTGAACTTTGACCTATAGGCCTAGGGAGATTAGAGTATCGGTCGA”, 8.62 log2 normalized intensity.
In the case of “ACTCAGGATACCTAAGCCCCATGCTGATAAGCCTAGGGAGATTAGAGTATCGGTCGA” it was 1.32 log2 normalized intensity; in that of “CATTGGACCCTCCCAGCCAAACCCCACTCCGCCTAGGGAGATTAGAGTATCGGTCGA”, 5.01 log2 normalized intensity.
As to “TTTGAACACCTCTTCTTTCTTCTCTGGTACGCCTAGGGAGATTAGAGTATCGGTCGA”, the binding signal is 1.58 log2 normalized intensity.
To “CACACACACACAGCATTCCATTCATTTTAGGCCTAGGGAGATTAGAGTATCGGTCGA” belongs -0.727 log2 normalized intensity; to “CTGGTGTAGTGGGGAGGGCATGGACTTTGGGCCTAGGGAGATTAGAGTATCGGTCGA”, 5.45 log2 normalized intensity; to “GGTCCTAAGACTAACCTTTGACCATCCACGGCCTAGGGAGATTAGAGTATCGGTCGA”, 5.96 log2 normalized intensity.
In the case of “AGAGTGAGCAGCACTTTTGGAGTTTGACCTGCCTAGGGAGATTAGAGTATCGGTCGA”, the binding signal came to 7.73 log2 normalized intensity.
For “GATGTTTAGCTATCAGTGTTGACCTCTGGAGCCTAGGGAGATTAGAGTATCGGTCGA”, the binding signal turned out to be 5.32 log2 normalized intensity.
“CTTTTTGACCTTGCAGTGGCAAGGCAAAAGGCCTAGGGAGATTAGAGTATCGGTCGA”: the binding signal was 1.56 log2 normalized intensity.
To “GAGAAGTTGCTCTTTACACCATTGCAAGGAGCCTAGGGAGATTAGAGTATCGGTCGA” belongs -0.941 log2 normalized intensity; to “CTGTGCTGCCCTTTGCCCTTTGGGAAGGGGGCCTAGGGAGATTAGAGTATCGGTCGA”, 5.8 log2 normalized intensity.
To “ACATGAGCTAGTGCTAAAGGTCATATCCAAGCCTAGGGAGATTAGAGTATCGGTCGA” belongs 4.2 log2 normalized intensity; to “GAGCTTTTACCTCAAATAAAGGTCAGAGTCGCCTAGGGAGATTAGAGTATCGGTCGA”, 1.79 log2 normalized intensity.
To “GAATGTTGAACCTTTCTTTGTCTTTGCAATGCCTAGGGAGATTAGAGTATCGGTCGA” belongs 2.02 log2 normalized intensity; to “TTTCTCTTTTGACCTTTGGACTTTCACATTGCCTAGGGAGATTAGAGTATCGGTCGA”, 10.5 log2 normalized intensity.
